Experimental data: PubChem BioAssay AID1159580 (chemical genetic matrix, 2015)
About 2,000 (36%) of roughly 5,500 compounds were called active. Inconclusive results (about 18%) are left out. Cut-off read from the data, not from the text of the source: active = normalized growth mostly below about 0.91 (no sharp cut-off); inconclusive = no clear call, values can overlap the other calls; inactive = mostly above about 0.92. The list shows a part of the results.

Assay: chemical genetic growth profiling, strain panel (AID 1159580);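 note: tested at 20 µM; growth read once vehicle control cultures reached saturation at 30 °C; 1 = growth at the plate median or of vehicle wells; lower values mean less growth of the strain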
Details: growth OD
[1] = S. cerevisiae deletion strains, locus YAL013W, strain DEP1, hits give low values
[2] = S. cerevisiae deletion strains, locus YDR150W, strain NUM1, hits give low values
[3] = S. cerevisiae deletion strains, locus YJL095W, strain BCK1, hits give low values
[4] = S. cerevisiae deletion strains, locus YMR307W, strain GAS1, hits give low values
[5] = S. cerevisiae deletion strains, locus YPL241C, strain CIN2, hits give low values
[6] = S. cerevisiae deletion strains, locus YAL040C, strain CLN3, hits give low values
[7] = S. cerevisiae deletion strains, locus YDR363W, strain ESC2, hits give low values
[8] = S. cerevisiae deletion strains, locus YER002W, strain NOP16, hits give low values
[9] = S. cerevisiae deletion strains, locus YNL175C, strain NOP13, hits give low values
[10] = S. cerevisiae deletion strains, locus YNL197C, strain WHI3, hits give low values
[11] = S. cerevisiae deletion strains, locus YNL224C, strain SQS1, hits give low values
[12] = S. cerevisiae deletion strains, locus YOR083W, strain WHI5 (second series), hits give low values

Measured: normalized growth

CC1(C)C(=O)[C@@H]2O[C@@H]2[C@@]2(C)C1CC(=O)[C@]1(C)C2CC[C@@]2(C)[C@H](c3ccoc3)OC(=O)[C@H]3O[C@]321 (some centres undefined)
inactive: [1] 0.99 | S. cerevisiae deletion strains, locus YBR021W, strain FUR4, hits give low values 1.04 | S. cerevisiae deletion strains, locus YBR229C, strain ROT2, hits give low values 0.984 | S. cerevisiae deletion strains, locus YCL029C, strain bik1, hits give low values 0.976 | S. cerevisiae deletion strains, locus YDL035C, strain GPR1, hits give low values 0.992 | S. cerevisiae deletion strains, locus YDL074C, strain BRE1, hits give low values 0.955 | S. cerevisiae deletion strains, locus YDL101C, strain DUN1, hits give low values 0.978 | S. cerevisiae deletion strains, locus YDL134C, strain PPH21, hits give low values 0.967 | S. cerevisiae deletion strains, locus YDL185W, strain tfp1, hits give low values 0.951 | S. cerevisiae deletion strains, locus YDL192W, strain arf1, hits give low values 0.979 | S. cerevisiae deletion strains, locus YDR101C, strain arx1, hits give low values 0.985 | [2] 0.991 | S. cerevisiae deletion strains, locus YDR162C, strain NBP2, hits give low values 0.943 | S. cerevisiae deletion strains, locus YDR318W, strain mcm21, hits give low values 0.984 | S. cerevisiae deletion strains, locus YDR388W, hits give low values 0.985 | S. cerevisiae deletion strains, locus YDR502C, strain sam2, hits give low values 0.969 | S. cerevisiae deletion strains, locus YEL061C, strain CIN8, hits give low values 0.994 | S. cerevisiae deletion strains, locus YER110C, hits give low values 0.98 | S. cerevisiae deletion strains, locus YER155C, strain BEM2, hits give low values 0.994 | S. cerevisiae deletion strains, locus YER167W, strain BCK2, hits give low values 0.991 | S. cerevisiae deletion strains, locus YGL078C, strain dbp3, hits give low values 0.966 | S. cerevisiae deletion strains, locus YGL086W, strain mad1, hits give low values 0.995 | S. cerevisiae deletion strains, locus YGL248W, strain PDE1, hits give low values 0.949 | S. cerevisiae deletion strains, locus YGR135W, strain pre9, hits give low values 0.968 | S. cerevisiae deletion strains, locus YGR252W, strain gcn5, hits give low values 0.962 | S. cerevisiae deletion strains, locus YHR079C, strain IRE1 (second series), hits give low values 0.987 | S. cerevisiae deletion strains, locus YHR094C, strain hxt1, hits give low values 0.981 | S. cerevisiae deletion strains, locus YHR129C, strain ARP1, hits give low values 0.988 | S. cerevisiae deletion strains, locus YHR200W, strain rpn10, hits give low values 0.988 | S. cerevisiae deletion strains, locus YIL066C, strain RNR3, hits give low values 0.987 | S. cerevisiae deletion strains, locus YIL073C, strain SPO22, hits give low values 0.96 | S. cerevisiae deletion strains, locus YIL125W, strain kgd1, hits give low values 0.943 | S. cerevisiae deletion strains, locus YIR030C, strain dcg1, hits give low values 0.975 | [3] 0.946 | S. cerevisiae deletion strains, locus YJL134W, strain LCB3, hits give low values 0.988 | S. cerevisiae deletion strains, locus YJL168C, strain set2, hits give low values 0.989 | S. cerevisiae deletion strains, locus YJL187C, strain SWE1 (second series), hits give low values 0.977 | S. cerevisiae deletion strains, locus YJR043C, strain POL32, hits give low values 0.991 | S. cerevisiae deletion strains, locus YKL009W, strain mrt4, hits give low values 0.971 | S. cerevisiae deletion strains, locus YKL068W, hits give low values 0.973 | S. cerevisiae deletion strains, locus YKL085W, strain MDH1 (second series), hits give low values 0.981 | S. cerevisiae deletion strains, locus YKL085W, strain MDH1, hits give low values 0.981 | S. cerevisiae deletion strains, locus YKR001C, strain vps1, hits give low values 0.957 | S. cerevisiae deletion strains, locus YLR039C, strain RIC1, hits give low values 0.951 | S. cerevisiae deletion strains, locus YLR058C, strain SHM2, hits give low values 0.988 | S. cerevisiae deletion strains, locus YLR102C, strain apc9, hits give low values 0.975 | S. cerevisiae deletion strains, locus YLR262C, strain YPT6, hits give low values 0.912 | S. cerevisiae deletion strains, locus YLR268W, strain sec22, hits give low values 0.997 | S. cerevisiae deletion strains, locus YLR330W, strain CHS5, hits give low values 0.99 | S. cerevisiae deletion strains, locus YLR342W, strain FKS1 (second series), hits give low values 1.03 | S. cerevisiae deletion strains, locus YLR371W, strain rom2, hits give low values 0.962 | S. cerevisiae deletion strains, locus YLR418C, strain cdc73, hits give low values 0.904 | S. cerevisiae deletion strains, locus YML016C, strain PPZ1, hits give low values 0.984 | S. cerevisiae deletion strains, locus YML032C, strain rad52, hits give low values 0.992 | S. cerevisiae deletion strains, locus YML124C, strain tub3, hits give low values 0.97 | S. cerevisiae deletion strains, locus YMR078C, strain ctf18, hits give low values 0.955 | S. cerevisiae deletion strains, locus YMR223W, strain ubp8, hits give low values 0.973 | [4] 1.05 | S. cerevisiae deletion strains, locus YNL067W, strain RPL9B, hits give low values 0.957 | S. cerevisiae deletion strains, locus YNL233W, strain BNI4, hits give low values 0.964 | S. cerevisiae deletion strains, locus YNL250W, strain rad50, hits give low values 0.96 | S. cerevisiae deletion strains, locus YNL271C, strain bni1, hits give low values 0.973 | S. cerevisiae deletion strains, locus YNL298W, strain CLA4, hits give low values 0.967 | S. cerevisiae deletion strains, locus YNL307C, strain MCK1, hits give low values 0.982 | S. cerevisiae deletion strains, locus YNR052C, strain pop2, hits give low values 0.977 | S. cerevisiae deletion strains, locus YOL006C, strain TOP1, hits give low values 0.895 | S. cerevisiae deletion strains, locus YOL012C, strain htz1 0.769 | S. cerevisiae deletion strains, locus YOL147C, strain pex11, hits give low values 0.988 | S. cerevisiae deletion strains, locus YOR061W, strain CKA2, hits give low values 0.977 | S. cerevisiae deletion strains, locus YOR069W, strain VPS5, hits give low values 0.985 | S. cerevisiae deletion strains, locus YOR136W, strain idh2, hits give low values 0.995 | S. cerevisiae deletion strains, locus YOR144C, strain elg1, hits give low values 0.983 | S. cerevisiae deletion strains, locus YOR184W, strain ser1, hits give low values 0.982 | S. cerevisiae deletion strains, locus YOR316C, strain cot1, hits give low values 0.973 | [5] 0.977 | S. cerevisiae deletion strains, locus YPR119W, strain clb2, hits give low values 0.986 | S. cerevisiae deletion strains, locus YPR141C, strain kar3, hits give low values 0.964 | S. cerevisiae deletion strains, locus YPR163C, strain tif3, hits give low values 0.995 | S. cerevisiae deletion strains, locus YPR167C, strain met16, hits give low values 0.985 | S. cerevisiae deletion strains, strain wtn01, hits give low values 0.978 | S. cerevisiae strains, strain wild type, hits give low values 1.01

Cc1nc(N=Nc2ccc(S(=O)(=O)O)cc2S(=O)(=O)O)c(COP(=O)(O)O)c(C=O)c1O
inactive: [6] 1 | S. cerevisiae deletion strains, locus YCL061C, strain MRC1 (second series), hits give low values 1 | [2] 1.01 | [7] 1.01 | [8] 0.993 | S. cerevisiae deletion strains, locus YGR229C, strain SMI1, hits give low values 1.02 | [4] 0.998 | S. cerevisiae deletion strains, locus YNL128W, strain TEP1, hits give low values 1.02 | [9] 1 | [10] 1.01 | [11] 1.01 | [12] 1.01 | S. cerevisiae deletion strains, locus YPL055C, strain LGE1, hits give low values 1 | [5] 0.997

CC(C)C1C2CCC(C2)C1N (centres undefined)
inactive: [1] 1.01 | [6] 0.976 | [2] 0.985 | [7] 1.02 | [8] 1 | S. cerevisiae deletion strains, locus YGR078C, strain PAC10, hits give low values 1.02 | S. cerevisiae deletion strains, locus YNL153C, strain GIM3, hits give low values 1.03 | [9] 1.02 | [10] 1 | [11] 1.03 | [12] 1.01

O1[As]2O[As]3O[As]1O[As](O2)O3
inactive: S. cerevisiae deletion strains, locus YHR030C, strain SLT2, hits give low values 0.959 | S. cerevisiae deletion strains, locus YHR079C, strain IRE1, hits give low values 0.974 | [3] 0.983 | S. cerevisiae deletion strains, locus YJR066W, strain TOR1, hits give low values 0.961 | S. cerevisiae deletion strains, locus YLR113W, strain HOG1, hits give low values 1.05 | S. cerevisiae deletion strains, locus YNL183C, strain NPR1, hits give low values 0.927 | S. cerevisiae deletion strains, locus YOR231W, strain MKK1, hits give low values 0.973 | S. cerevisiae deletion strains, locus YPL256C, strain CLN2, hits give low values 0.98
